Assay results: PubChem BioAssay AID493131 (Broad Institute, 2011)
Out of some 340,000 compounds screened, about 3,300 (0.97%) were called active. The entries come from a sample that favours actives as a whole. Values without a mark were called inactive.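 Rule for the calls: active = mean activation above about 17%, with every replicate also reaching it (limit read from the data, passing the limit was not always enough); inconclusive = only one of the two conditions met; inactive = the rest.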

The compounds below were run against Protein FosB (Mus musculus) (UniProt P13346) (assay: enhancers of mouse delta FosB DNA binding – biochemical, fluorescence polarization, TAMRA-CDK5 oligo, single point, primary screen (AID 493131;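 note: fluorescence polarization rise as delta FosB binds a TAMRA Cdk5 AP-1 oligo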)). Details: purified delta FosB, at 25 µM, hits give high values.
Sequence of Protein FosB (Mus musculus) (P13346 whole entry, looked up): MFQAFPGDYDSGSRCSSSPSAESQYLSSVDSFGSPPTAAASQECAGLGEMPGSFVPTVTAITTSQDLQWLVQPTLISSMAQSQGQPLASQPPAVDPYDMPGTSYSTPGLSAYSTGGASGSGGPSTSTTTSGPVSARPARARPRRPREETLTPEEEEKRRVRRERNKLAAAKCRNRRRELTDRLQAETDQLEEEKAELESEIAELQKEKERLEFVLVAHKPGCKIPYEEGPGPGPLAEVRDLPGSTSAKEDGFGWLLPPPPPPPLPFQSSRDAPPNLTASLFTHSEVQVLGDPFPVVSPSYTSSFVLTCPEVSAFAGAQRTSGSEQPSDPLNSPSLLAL

| SMILES | activation |
| --- | --- |
| Cc1ccc(CN2CCCC(C(=O)c3ccc4c(c3)OCO4)C2)cc1C (stereo not given) | -3% |
| CCN1CCN(c2nc3c(c(=O)[nH]2)CCC3)CC1 | -2.7% |
| C=CCN1C(=O)C2(C(C(=O)OCC)=C(N)Oc3c2c(=O)oc2ccccc32)c2ccccc21 (stereo not given) | -8.76% |
| O=C(c1ccccc1)C(O)(CN1CCCCC1)c1ccccc1 (stereo not given) | -1.99% |
| OC(Cn1c2ccccc2c2ccccc21)C[n+]1ccccc1 (stereo not given) | 20.4% (active) |
| COC(=O)C1=C(c2cccc(OCc3ccccc3)c2)C[C@@H]2CC[C@H]1N2C(=O)NNCc1ccccc1 | -6.41% |
| C[C@@]1([C@@H](NP(=O)(c2ccccc2)c2ccccc2)c2ccccc2)C[C@H]1CCO | 0.415% |
| CC1([N+](=O)[O-])COP(=O)(Nc2ccc(F)cc2)OC1 (stereo not given) | 2.39% |
| N#Cc1ccc(Cn2cc(C(=O)c3ccco3)c3ccccc32)cc1 | -7.9% |
| O=c1[nH]c(CN2CC=C(c3ccccc3)CC2)nc2scc(-c3cccs3)c12 | 35.5% (active) |
